mIDH1 inhibitor: blocks human mutant IDH1 R132H enzyme. Potency, µM (highest dose often 76.6 µM), without a hit: at the top dose activity change, negative = inhibition, actives largely listed as inhibitors. IDH1-R132H enzyme, NADPH consumption, diaphorase/resazurin fluorescence. actives 0.093% (n = 390,000). O75874; further: potency means the concentration at half of the fitted maximal effect; on the % scale 0 is the no-effect control and ±100 the full control effect; nearly all actives have a fitted effect of over 65% in size
Target sequence (O75874 whole entry R132H, stated change not applied): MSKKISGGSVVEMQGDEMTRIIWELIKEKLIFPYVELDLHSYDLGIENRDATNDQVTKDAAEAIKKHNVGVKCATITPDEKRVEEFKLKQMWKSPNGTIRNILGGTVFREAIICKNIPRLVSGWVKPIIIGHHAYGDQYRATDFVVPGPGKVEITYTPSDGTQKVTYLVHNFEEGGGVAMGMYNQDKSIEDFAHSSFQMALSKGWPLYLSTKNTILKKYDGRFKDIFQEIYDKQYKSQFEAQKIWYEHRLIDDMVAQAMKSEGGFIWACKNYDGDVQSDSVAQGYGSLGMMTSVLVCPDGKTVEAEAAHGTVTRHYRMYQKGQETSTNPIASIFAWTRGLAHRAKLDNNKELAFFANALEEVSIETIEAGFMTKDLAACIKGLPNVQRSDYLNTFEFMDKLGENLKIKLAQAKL
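IDH1-R132H (0.5 ug/mL) preincubated 30 min with compound, then NADPH (0.016 mM) and alpha-KG (2 mM) added; 80 min at RT, pH 7.5. Remaining NADPH coupled via diaphorase/resazurin to fluorescence (540/590 nm); concentration-response curves normalized to no-enzyme control.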
gsp agonist: agonists of gsp mutant (McCune-Albright syndrome). gsp mutant cells, cAMP HTRF, 30 min. Potency, µM (series often up to 76.9 µM), inactives show top-dose activation (cAMP increase), actives largely listed as activators. actives 0.13% (n = 340,000). AID 624287; active means well fitted activation curve with a large enough effect; inconclusive means small, poorly fitted or top-dose-only effect, or another doubt; inactive means no such curve, though single readings can be large or run the other way; cell line not stated here;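 further: phosphodiesterase inhibitor Ro 20-1724 added with compounds to block cAMP breakdown; potency means the concentration at half of the fitted maximal effect; nearly all actives have a fitted effect of over 60% in size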
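Cells stably selected in G418 were plated at 2000/well, grown 16-24 hr, then given compounds in DMSO with the PDE inhibitor […] (300 uM solution added) for 30 min at 37C; cAMP was read by HTRF.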
IL-2 act: activates IL-2 in a cell-based reporter assay; IL-2 activation reporter assay, cell-based qHTS; stimulated with anti-CD3/CD4/CD28 beads; in transgenic mouse T cells; actives 0.065% (n = 360,000); activation, % (series mostly up to about 46 µM); in the data active means activation above about 50%; inconclusive means mostly about 30% to 49%; further: 0% is about no effect
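Unstimulated transgenic mouse T cells; 60-min compound exposure; bead-based TCR/CD4/CD28 stimulation; 18 h culture, 37 degrees C; dual fluorescence (EGFP, DsRed) plate cytometry.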
BRCA1 expr act: activators of BRCA1 expression; MCF7-BRCA1-FFLuc reporter, luminescence, 48 h; response scale: scaled: vehicle 0%, 10 µM genistein 100%; Potency, µM (titrated, usually from 46.1 µM), for inactives: at the top dose activation, actives largely listed as activators; actives 1.1% (n = 380,000); AID 624202; further: potency means the concentration at half of the fitted maximal effect; nearly all actives have a fitted effect of over 80% in size
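First, MCF7-BRCA1-FFLuc cells (2000/well) attach for 2 h; next, compounds are pin-added and incubated 48 h at 37 °C; finally, luciferase reagent is added and luminescence read after 15 min.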
gsp antagonist: antagonists of gsp mutant (McCune-Albright syndrome); gsp-mutant cells, cAMP HTRF, 30 min; Potency, µM (doses to about 76.9 µM), for the others: at the top dose activity change, negative = inhibition, hits mostly inhibitors; actives 0.4% (n = 340,000); AID 624288; calls by dose curve; cell line not stated here;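 further: intracellular cAMP measured with PDE inhibitor Ro 20-1724 present during compound exposure; potency means the concentration at half of the fitted maximal effect; on the % scale 0 is the no-effect control and ±100 the full control effect; nearly all actives have a fitted effect of over 65% in size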
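Cells, 2000/well, grown 16–24 h in DMEM 10% FBS with 0.5 mg/ml G418, then compounds plus […] (300 uM addition stock), 30 min at 37C. cAMP read by HTRF (cAMP-d2 and anti-cAMP antibody-K in lysis buffer) after 30 min RT.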
IDH1 autofl: interferes with resorufin fluorescence in IDH1 counter-screen | 750 tested, under 10 active | inhibition of signal, % at 51.2 µM | shares compounds with mIDH1 inhibitor | AID 623980 | Resorufin detection reagent fluorescence interference, cell-free;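 further: 0% = wells with normal resorufin and full inhibition = wells lacking resorufin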
WT IDH1 inh: selectivity of mutant IDH1 inhibitors: human wild-type IDH1; shares compounds with mIDH1 inhibitor; WT IDH1 enzyme, NADPH diaphorase/resazurin fluorescence; Potency, µM (highest dose often 115 µM), for inactives: top-dose activity change, negative = inhibition, usual class: inhibitors; actives 9% (n = 750);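 further: potency means the concentration at half of the fitted maximal effect; 0% = full WT IDH1 enzyme control and full inhibition = no enzyme wells; nearly all actives have a fitted effect of over 55% in size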
Target sequence (O75874 whole entry, looked up): as the sequence (O75874 whole entry R132H, stated change not applied) above, with H132R counted along it
IDH1 R132H conf: mutant IDH1 (human) inhibition, confirmed. shares compounds with mIDH1 inhibitor. IDH1 R132H enzyme, NADPH diaphorase/resazurin fluorescence. Potency, µM (highest dose often 76.6 µM), for inactives: top-dose activity change, negative = inhibition, most hits filed as inhibitors. actives 83% (n = 750). AID 624002; further: potency means the concentration at half of the fitted maximal effect; nearly all actives have a fitted effect of over 50% in size
* hit, by the source's call; ? = inconclusive; nt = not tested or not shown; [ ] = dose if it differs, or a comment. This is a sample that favours compounds with a hit; in the whole collection about 1.5% have one here. Unless noted, the call rests on the fitted dose curve; in most records, active means well fitted curve in the direction sought with a large enough effect; inconclusive means small, poorly fitted or top-dose-only effect, or another doubt; inactive means no such curve, though single readings can be large; an effect the other way counts as inactive or inconclusive.

SMILES | mIDH1 inhibitor | gsp agonist | IL-2 act | BRCA1 expr act | gsp antagonist | IDH1 autofl | WT IDH1 inh | IDH1 R132H conf
COc1ccc(CN(C(=O)c2ccc(OCC(C)C)cc2)C2CCS(=O)(=O)C2)cc1 (configuration not stated) | 3.2% | nt | nt | nt | nt | nt | nt | nt
CCOc1ccc(C=Nc2ccc(/C=C/c3ccnc4ccccc34)cc2)cc1OCC | nt | nt | nt | 7.7% | nt | nt | nt | nt
Cc1c(/C=N/NC(=O)c2cc(=O)[nH]c(=O)[nH]2)c2ccccn2c1C(=O)c1ccccc1 | ? | ? | -0.9 | 10.7% | -5.1% | -2.0 | ? | 14.1µM*
COc1ccc(-c2nn(-c3ccccc3)cc2/C=C2/SC(=S)N(CCC(=O)O)C2=O)c(C)c1 | 46.5µM* | -4.2% | -0.6 | -79.8% | 31.6µM* | 2.3 | ? | 35.5µM*
COc1ccc2cc(CNc3ccccc3)c(=O)n(CC(=O)Nc3ccc(C)cc3C)c2c1 | -16.8% | nt | nt | nt | nt | nt | nt | nt
O=C1c2ccccc2C(=O)N1CCCc1c[nH]c2ccccc12 | -1.3% | 3.0% | 0.9 | 24.0% | -0.7% | nt | nt | nt
CSC1=NC(=O)/C(=C\c2cccc3ccccc23)S1 | 58.5µM* | 15.4%[15.4 µM] | -0.6 | -20.5% | -12.4% | -5.4 | 70.8µM* | 22.4µM*
Cc1cc(C#N)c(C)c(SCc2[nH]nc3c2C(c2ccccc2)C(C#N)=C(N)O3)n1 (configuration not stated) | ? | -29.6% | -0.6 | -0.7%[1.84 µM] | -15.7% | 2.6 | ? | 35.5µM*
Cc1nn2c(C)c(C(=O)N3CCN(c4ccc(Cl)cc4)CC3)cnc2c1-c1ccc(F)cc1 | -0.8% | nt | nt | nt | nt | nt | nt | nt
CC(=Nc1ccc(O)cc1)c1sc2ccccc2c1O | 2.1% | 4.5% | 1.6 | -1.1% | -25.3% | nt | nt | nt
Cc1cc(C)c(C#N)c(SCc2[nH]nc3c2C(c2ccc(F)cc2)C(C#N)=C(N)O3)n1 (configuration not stated) | ? | -0.4% | 0.0 | 0.4% | -10.6% | 6.8 | ? | 31.6µM*
CCCn1c(=N)c(S(=O)(=O)c2ccccc2)cc2c(=O)n3ccccc3nc21 | 39.8µM* | 8.8%[15.4 µM] | -1.3 | -12.9% | -4.2% | 4.1 | 6.8% | 20µM*
CCOC(=O)c1cc(-c2ccc(/C=C3/C(=O)N(c4ccc(C(=O)O)cc4)N=C3C)o2)ccc1Cl | ? | 1.4%[15.4 µM] | -7.9 | 0.0% | ? | 4.1 | 5.01µM* | 1.26µM*
CC1CCC(Nc2nc3c(-c4ccc(Cl)cc4)nnn3c3ccccc23)CC1 (configuration not stated) | -7.9% | nt | nt | -22.8% | nt | nt | nt | nt
CCc1ccc(-n2c(=O)c3c(C)c(C(=O)N(C)C)sc3n(Cc3cccc(C)c3)c2=O)cc1 | ? | nt | nt | nt | nt | -3.3 | -9.7% | 31.6µM*
COc1ccc(NC(C)=O)cc1S(=O)(=O)NCCc1ccccn1 | -7.3% | 0.1% | 1.9 | -0.8% | 0.6% | nt | nt | nt
C(=Nc1cccnc1)c1ccnc2ccccc12 | nt | nt | nt | 11.0% | nt | nt | nt | nt
O=C1CN(c2nc(-c3cccs3)nc3sc4c(c23)CCCC4)CCN1 | 52.1µM* | -25.4%[15.4 µM] | -2.5 | -40.5% | ? | -14.3 | ? | 28.2µM*
COc1ccc(-c2nc(Cn3c(SCc4ccc(C)cc4)nc4cccnc43)c(C)o2)cc1OC | 15.2% | nt | nt | nt | nt | nt | nt | nt
COc1ccc(-c2csc3nc(C)nc(N4CCCCC4)c23)cc1OC | ? | -6.9%[15.4 µM] | -0.6 | -52.9% | -71.7% | -7.1 | 4.5% | 31.6µM*
CC1CC(C)C(=NNC(N)=O)C(C(O)CC2CCC(=O)NC2=O)C1 (configuration not stated) | -0.8% | 23.5% | 0.0 | -49.8% | -6.9% | nt | nt | nt

From PubChem BioAssay
